{"source": "PubChem BioAssay (NCATS)", "note": "Several values for one entry are separate records, joined by “and”; a condition that tells them apart may be missing. Identical values can stand only once. Inconclusive results are not listed. Entries that show only a call come without a potency. Activity calls are given as the source filed them. Calls follow the shape of the dose curve; as a rule, active = well fitted cell-killing curve with a large enough effect; inconclusive = small, poorly fitted or top-dose-only effect; inactive = flat fitted curve, though single readings scatter. Potency is read from the fitted curve at half-maximal effect.", "data": [{"assay": "qHTS of pediatric cancer cell lines to identify multiple opportunities for drug repurposing: Primary screen for BT-12 cells (AID 1347101); also: nearly all actives have a fitted effect of over 25% in size", "settings": "BT-12 viability, CellTiter-Glo luminescence, 48 h; series mostly up to 57.3 µM", "outline": "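Cells (500-1,000/well) rested 5 h, then received compounds for 48 h; metabolically active cells were measured by CellTiter-Glo luminescence. Final concentrations spanned up to 46 µM (MIPE, 11-point) or 0.59 nM-46 µM (NPC, 8-point) in primary screens, 11-point in follow-ups.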", "values": [{"smiles": "Cc1nc2ccccc2c(=O)n1-c1ccccc1Cl", "Potency": "inactive"}, {"smiles": "c1ccc2nc(N3CCNCC3)ccc2c1", "Potency": "inactive"}, {"smiles": "Nc1ccc(Cl)cc1C(=O)c1ccccc1F", "Potency": "inactive"}, {"smiles": "CN1CCC(N(Cc2ccccc2)c2ccccc2)CC1", "Potency": "inactive"}, {"smiles": "O=C1NCN(c2ccccc2)C12CCN(CCCOc1ccc(F)cc1)CC2", "Potency": "11 µM (active)"}, {"smiles": "Oc1ccc([C@H]2CNCc3c2ccc(O)c3O)cc1O", "Potency": "inactive"}, {"smiles": "C[C@]12C=CC(=O)C=C1CC[C@@H]1[C@@H]2CC[C@@]2(C)[C@H]1CC[C@]2(C)O", "Potency": "inactive"}, {"smiles": "C[C@]12CC[C@H]3[C@@H](CCC4=CC(=O)CC[C@@H]43)[C@@H]1CC[C@@H]2O", "Potency": "inactive"}, {"smiles": "C[C@@H]1C[C@@H]([C@H](O)CC2CC(=O)NC(=O)C2)C(=O)[C@@H](C)C1", "Potency": "777 nM (active) and 611 nM (active)"}, {"smiles": "C=CCN1CC[C@]23CCCC[C@H]2[C@H]1Cc1ccc(O)cc13", "Potency": "inactive"}, {"smiles": "CCS(=O)(=O)C(C)(C)S(=O)(=O)CC", "Potency": "inactive"}, {"smiles": "C[N+]1(C)[C@@H]2CC[C@H]1CC(OC(=O)C(CO)c1ccccc1)C2", "note": "(some centres not stated)", "Potency": "inactive"}, {"smiles": "CCC(=O)OC1(c2ccccc2)CCN(C)CC1", "Potency": "inactive"}, {"smiles": "Cc1nnc2n1-c1sc(CCc3ccc(CC(C)C)cc3)cc1C(c1ccccc1Cl)=NC2C", "note": "(configuration not stated)", "Potency": "11 µM (active)"}, {"smiles": "O=C(O)CCCCCCNC1c2ccccc2CCc2ccccc21", "Potency": "inactive"}, {"smiles": "CCC(=O)O[C@H]1CC[C@H]2[C@@H]3CCC4=CC(=O)CC[C@]4(C)[C@H]3CC[C@]12C", "Potency": "inactive"}, {"smiles": "CN(C)C(=S)SSC(=S)N(C)C", "Potency": "0.246 µM (active)"}, {"smiles": "O=C(N[C@@H]1N=C(c2ccccc2F)c2cccc3c2N(CC3)C1=O)c1cc2ccccc2[nH]1", "Potency": "inactive"}, {"smiles": "Cc1ncc2n1-c1ccc(Cl)cc1C(c1ccccc1F)=NC2", "Potency": "inactive"}, {"smiles": "C[C@]12CC[C@H]3[C@@H](CCC4=CC(=O)CC[C@@]43C)[C@@H]1CC[C@@H]2C(=O)O", "Potency": "inactive"}, {"smiles": "C[C@H](N)[C@H](O)c1ccc(O)c(O)c1", "Potency": "inactive"}, {"smiles": "O=C(CCCCl)c1ccc(F)cc1", "Potency": "inactive"}, {"smiles": "CCCCCCCCC(=O)NCc1ccc(O)c(OC)c1", "Potency": "inactive"}, {"smiles": "Nc1ccc(N)cc1", "Potency": "inactive"}, {"smiles": "CCOC(=O)NC(O)C(Cl)(Cl)Cl", "note": "(configuration not stated)", "Potency": "inactive"}, {"smiles": "N#Cc1nn(-c2c(Cl)cc(C(F)(F)F)cc2Cl)c(N)c1S(=O)C(F)(F)F", "note": "(configuration not stated)", "Potency": "12.3 µM (active)"}, {"smiles": "CC(Cc1ccccc1)NCc1ccccc1Cl", "note": "(configuration not stated)", "Potency": "inactive"}]}]}
